Assay results from PubChem BioAssay AID1117319 (Southern Research Institute, 2015).
Several values for one entry are separate records, joined by “and”; a condition that tells them apart may be missing. Identical values can stand only once. About 1,500 (0.58%) of roughly 260,000 compounds were called active. Roughly 5% stayed inconclusive and do not appear here.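 Rule for the calls: active = inhibition above a set limit at one or more doses, reproduced on every date tested; inconclusive = results disagree between test dates, or hit never tested in dose response; inactive = the rest.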 A selection follows. Measured potencies and affinities stand elsewhere.

Target: Virion infectivity factor (Human immunodeficiency virus type 1 group M subtype B (isolate BH10)) + Virion infectivity factor (Human immunodeficiency virus type 1 group M subtype B (isolate BRU/LAI)) + Virion infectivity factor (Human immunodeficiency virus type 1 group M subtype B (isolate PCV12)) + Virion infectivity factor (Human immunodeficiency virus type 1 group M subtype B (isolate HXB2)) + DNA dC->dU-editing enzyme APOBEC-3G (Homo sapiens) (UniProt P69720+P69721+P69722+P69723+Q9HC16)
Test: inhibitors of Vif binding to APOBEC3G peptide, primary screen, biochemical, TR-FRET, GST-Vif 1-94, biotin-A3G peptide, dose response retest (AID 1117319);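 note: Vif residues 1-94 fused to GST binding biotinylated APOBEC3G peptide 110-148; 0% = full assay without inhibitor and 100% = GST in place of GST-Vif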
Conditions: active compounds read high

inhibition, inactive:
COc1cccc(NC(=O)CN2C(=O)COc3ccc(S(=O)(=O)N4CCC(C)CC4)cc32)c1 -1.2%
OCCC1CN(Cc2cccc3nonc23)CCN1Cc1ccsc1 (stereo not drawn) 21.2%
CC(C)CCNC(=O)C(c1ccco1)N(CC1CCCO1)C(=O)Cn1nnc2ccccc21 (stereo not drawn) 18.9%
CC1(OC(=O)C2CCCC2)C(=O)C=C2C=C(c3ccsc3)N(CCCCO)C=C2C1=O (stereo not drawn) 21.2%
C=CCN1C=C2C(=O)C(C)(OC(=O)C3CCCC3)C(=O)C=C2C=C1c1ccsc1 (stereo not drawn) 22.2%
COc1ccc(CN2C=C3C(=O)C(C)(OC(=O)C4CCCC4)C(=O)C=C3C=C2c2ccsc2)cc1 (stereo not drawn) 31%
COC(=O)CCC(=O)OC1(C)C(=O)C=C2C=C(C3CC3)N(c3ccccc3)C=C2C1=O (stereo not drawn) 21.6%
CCCCC1=CC2=CC(=O)C(C)(OC(=O)CC)C(=O)C2=CN1C1CCCCC1 (stereo not drawn) 18.3%
COC/C=C/C1=CC2=CC(=O)C(C)(OC(=O)c3cnc4ccccc4n3)C(=O)C2=CN1C(CO)CO (stereo not drawn) 19.5%
CCOC(=O)C1=C(COC(=O)Cc2ccccc2)NC(=O)NC1C (stereo not drawn) 2.89%
CCCS(=O)(=O)c1nc(S(=O)(=O)c2ccc(C)cc2)c(N2CCCC2)s1 -10.9%
O=C1C2CC=CCC2C(=O)N1c1ncn[nH]1 (stereo not drawn) 0.84%
COc1cccc(OC)c1C(=O)Nc1ccccc1NC(=O)c1c(OC)cccc1OC -6.67%
O=[N+]([O-])c1ccc(/C=N/n2cn[nH]c2=S)cc1 0.85%
O=S(=O)(NC1CC1)c1ccc(S(=O)(=O)N2CCc3ccccc32)cc1 18.3%
COc1cc2c(cc1OC)C1c3ccc(OC)c(OC)c3OCC1(O)C2 (stereo not drawn) -4.73%
CCN(CC(=O)Nc1ccc(OC)cc1)C(=O)c1ccc2c(=O)n3c(nc2c1)CCC3 -5.14%
O=C1/C(=C\c2cccnc2)SC(=S)N1c1ccc(F)cc1 1.49%
CCOc1cccc(/C=C2\NC(=S)N(c3ccccc3)C2=O)c1O 8.76%
O=C1/C(=C/c2ccco2)N=C(N2CCCCC2)N1c1ccccc1 23.7%
CC1CNC(=S)N(c2ccc(F)cc2)C1=O (stereo not drawn) -6.26%
CN(C)/C=C1\NC(=S)N(c2ccccc2)C1=O -8.51%
O=C1C(Cc2ccccc2)NC(=S)N1c1ccccc1 (stereo not drawn) -3.85%
Cc1ccc2c(C)c(C(=O)NCCc3ccco3)oc2c1C -1.77%
CN(CC(=O)Nc1ccc(Cl)c(C(F)(F)F)c1)C(=O)c1cc(=O)[nH]c2ccccc12 1.56%
Cc1ccc(C(=O)CCC(=O)Nc2ccc(C)cn2)cc1 -9.87%
Cc1ccnc(NC(=O)CCC(=O)N(CC(=O)NCc2ccccc2)c2ccc3c(c2)OCO3)c1 12.1%
Cc1cc(C)nc(SCc2cc(=O)c(OC(=O)c3ccc(Cl)c([N+](=O)[O-])c3)co2)n1 31.3%
CN(c1ccc(C(=O)Nc2ccc(Cl)cn2)cc1)S(=O)(=O)c1ccccc1 18.3%
CN(C1=C(NC(=O)c2ccccc2)C(=O)c2ccccc2C1=O)C1CCS(=O)(=O)C1 (stereo not drawn) 23.9%
Fc1cccc(NC(=S)N2CCCCC2)c1 1.92%
Cc1ccc(CC(NC(=O)c2ccccc2)C(=O)N2CCCC2C(=O)O)cc1 (stereo not drawn) -0.14%
O=C(O/N=C1\CCS(=O)(=O)c2sccc21)C1CC1 -8.69%
Nc1c(Cl)cc2c(c1Oc1ccccc1)C(=O)c1ccccc1C2=O 7.9%
O=C1C(Cl)=C(NCCc2ccccc2)C(=O)c2ccccc21 14.2%
Cc1ccc(NS(=O)(=O)c2ccc(C(=O)N3CCCC(C(F)(F)F)C3)cc2)cc1 (stereo not drawn) -6.68%
O=C1/C(=C/c2ccccn2)SC(=S)N1c1cccc(O)c1 1.67%
O=C(COc1ccccc1F)Nc1ccc2[nH]c(=O)[nH]c2c1 -2.63%
COC(=O)c1cc(NC(=O)c2cc(-c3ccc(Cl)cc3)oc2C(F)(F)F)ccc1N1CCOCC1 -11.7%
CC(C)C(NC(=O)/C(=C/c1ccco1)NC(=O)c1ccc(Br)o1)C(=O)O (stereo not drawn) 25.7%
CSCCC(NC(=O)/C(=C/c1ccco1)NC(=O)c1ccc(Br)o1)C(=O)O (stereo not drawn) 13.7%
COc1cc(/C(O)=C(\C#N)c2nc3ccccc3[nH]2)cc(OC)c1OC 3.24%
Cc1ccc(Cl)cc1N1CCN(C(=O)COc2ccc(S(=O)(=O)NC(C)C)cc2)CC1 6.57%
O=C(COc1ccc2c(c1)CCC2)N1CCN(c2ccc(F)cc2)CC1 4.96%
Cc1cc(C)n(CC(O)COc2ccccc2[N+](=O)[O-])n1 (stereo not drawn) 10.6%
N#CC1=C(N)Oc2c(oc(CO)cc2=O)C1c1cccs1 (stereo not drawn) 26.6%
COc1ccc(C2C(C#N)=C(N)Oc3c2oc(CO)cc3=O)cc1 (stereo not drawn) -2.28%
O=C(OCC(=O)N1CCc2ccccc21)c1ccccn1 -3.08%
Cc1ccc(S(=O)(=O)N2CCOCC2)cc1C(=O)NC1CCCCC1 1.31%
CCOC(=O)c1sc2nc(CC(=O)OC)nc(NCc3ccc(F)cc3)c2c1C -3.02%
CCOC(=O)c1sc2nc(CC(=O)OC)nc(NCc3ccc(Cl)cc3)c2c1C -0.39% and -4.73%
CC(Oc1cccc(Cl)c1)C(=O)NNC(=O)c1cccnc1 (stereo not drawn) -4.59%
COC(=O)c1ccc(N)cc1O -0.17%
COC(=O)c1ccc(C(=O)OC)c(=O)[nH]1 0.04%
Cc1nc2nc(-c3ccccc3)[nH]n2c(=O)c1C 21.8%
Cn1c(=O)c2c(-c3ccccc3)n(Cc3ccccn3)cc2n(C)c1=O -0.87%
CC(=O)Nc1ccc(N2C(=O)CC(Sc3nc(C)cc(C)n3)C2=O)cc1 (stereo not drawn) 2.02%
CN(C)S(=O)(=O)c1ccc(N2CCCC2)c(C(=O)Nc2ccc(N3CCOCC3)cc2)c1 -0.06%
CC(=O)NCCc1ccc(C(=O)COC(=O)c2cccn2C)cc1 -0.53%
O=C(N/N=C/c1ccc(Cl)cc1Cl)C1CCN(c2ncc(C(F)(F)F)cc2Cl)CC1 0.03%
NNC(=O)/C=C/c1ccc(Cl)cc1Cl -9.79%
COc1cccc(/C=C/C(=O)c2ccc3c(c2)OCCO3)c1OC -6.76%
COc1ccc(NC(=O)/C=C/c2cc(Br)ccc2OC)cc1 -0.44%
CN(C)/C=C/C(=O)/C=C/c1ccc(Cl)cc1Cl 0.37%
COc1ccc(C(=O)/C=C/c2ccc(OC)cc2OC)c(O)c1 -6.99%
COc1cccc(/C=C/C(=O)c2cccc([N+](=O)[O-])c2)c1OC -0.4%
COc1ccc(/C=C/C(=O)c2ccccc2)c(OC)c1 2.19%
COc1ccc(OC)c(/C=C/C(=O)c2ccc(Cl)cc2)c1 -4.03%
Cn1c(=O)c2c(nc(CN3CCN(Cc4ccccc4)CC3)n2Cc2ccc(F)cc2)n(C)c1=O 8.38%
COc1cccc(CNC(=O)CCc2nc3cc(S(=O)(=O)N4CCOCC4)ccc3n2C)c1 -1.52%
COc1ccc(-c2nnc(SCC(=O)c3ccc[nH]3)o2)cc1 0.99%
O=C(Oc1ccccc1-c1nnco1)c1ccc(Cl)cc1 5.13%
COc1ccc(C=CC(=O)c2cc(O)ccc2O)cc1 -0.99%
COc1ccccc1/C=C/C(=O)c1ccccc1 3.38%
COc1ccc(/C=C/C(=O)c2ccc(OC)cc2OC)cc1 -1.1%
COc1ccccc1C=CC(=O)C=Cc1ccccc1OC 7.01%
Cc1nc(C(=O)N/N=C/c2[nH]ncc2Br)cs1 8.49%
COc1ccc(O)c(C(=O)c2cnn(S(=O)(=O)c3ccc(C)cc3)c2)c1 4.82%
CC1(C)CN(c2ccccc2)N(Cc2ccc(F)cc2)C1=O -1.71%
NC(=O)C1(C(=O)O)OC1(c1ccc(Cl)cc1)c1ccccc1Cl (stereo not drawn) 5.1%
CCN(CC)CCCNC(=O)c1ccc2c(SCC(=O)O)c3c(nc2c1)CCC3 27.5%
CCOc1ccc(NC(=O)c2ccc3c(SCC(=O)O)c4c(nc3c2)CCCC4)cc1 2.98%
COc1cc(NC(=O)c2ccc3c(SCC(=O)O)c4c(nc3c2)CCC4)cc(OC)c1OC 22.2%
CC(C)CCNC(=O)c1ccc2c(SCC(=O)O)c3c(nc2c1)CCCC3 25.7%
CN1CCN(C(=O)c2ccc(CN3CCOCC3)cc2)CC1 -3.34%
Cc1cc(NS(=O)(=O)c2ccc(NC(=O)CSc3nnc(-c4ccco4)n3C)cc2)nc(C)n1 2.91%
O=C(Nc1ccccc1Cl)Nc1ccnn1C1CCN(C(=O)c2cscn2)CC1 5.94%
C=CCn1c(SCC(=O)NC2CC2)nc2ccccc2c1=O 1.47%
O=C(/C=C/Nc1ccc(F)cc1)c1ccco1 10.5%
O=C(/C=C/Nc1ccc(Oc2ccccc2)cc1)c1ccco1 12.6%
NS(=O)(=O)c1ccc(NC(=O)C2CCCN(S(=O)(=O)c3ccc(F)cc3)C2)cc1 (stereo not drawn) -11.9%
Cc1ccc(N(CC(=O)NCc2cccnc2)S(C)(=O)=O)cc1C -4.47%
COc1cccc(N(CC(=O)NCc2cccnc2)S(C)(=O)=O)c1 -2.81%
